Inconclusive results are not listed. Unmarked numbers belong to inactive results. Calls follow the shape of the full dose curve.
Experiment: qHTS assay to identify small molecule agonists of the endoplasmic reticulum stress response signaling pathway - cell viability counter screen (AID 1159517); also: nearly all actives have a fitted effect of over 50% in size
Conditions: ESRE-bla HeLa viability, CellTiter-Glo luminescence, 5 h; series mostly up to 61 µM; activity change, negative = cytotoxicity: at the top concentration
Excerpt: U.S. Tox21 Program National Center for Advancing Translational Sciences [NCATS] NIH Chemical Genomics Center [NCGC] U.S. Environmental Protection Agency [EPA] National Institutes of Environmental Health Sciences [NIEHS] National Toxicology Program [NTP] U.S. Food and Drug Administration [FDA] Tox21 Assay Overview: Endoplasmic Reticulum (ER) plays an important role in cellular signaling, protein folding/maturation, stress response, lipid biosynthesis, calcium storage and release etc. Under stress conditions, proteins in ER misfold or unfold, and leading to the expression of ER stress responsive genes. ER stress has been associated with a variety of pathophysiological conditions such as cancer, inflammation, neurodegenerative diseases, diabetes, ischemic heart disease etc. To identify the compounds that induce ER stress response, an ER stress reporter cell line, CellSensor ESRE-bla HeLa (Life Technologies, Carlsbad, CA) containing a beta-lactamase reporter gene under control of the Endoplasmic reticulum Stress Response Element (ESRE) was used to screen Tox21 10K compound library. The cytotoxicity of the Tox21 compound library against the ESRE-bla HeLa cell line was tested in parallel by measuring cell viability using the CellTiter-Glo assay in the same wells.
Tox21 Assay Protocol Summary: ESRE-bla HeLa cells were dispensed at 1,500 cells/6 uL of assay medium per well into black wall/clear-bottom 1536-well plates using a Multidrop Combi (ThermoFisher Scientific, Waltham, MA) dispenser. After the assay plates were incubated at 37 C and 5% CO2 for an overnight, 23 nL of compounds dissolved in DMSO, positive controls or DMSO only was transferred to the assay plate by a Pintool station (Kalypsys, San Diego, CA). The assay plates were incubated at 37 C and 5% CO2 for 5 hr. One uL of LiveBLAzer B/G FRET substrate (Life Technologies) was added using a FRD (Flying Reagent Dispenser, Aurora Discovery, San Diego, CA) and the plates were incubated at room temperature for 2 hr. Fluorescence intensity (405 nm excitation, 460 nm and 530 nm emissions) was measured using an Envision plate reader (PerkinElmer, Shelton, CT). For cytotoxicity, 4 ul/well of CellTiter-Glo reagent was added into the assay plates using an FRD. After 30 min incubation at room temperature, the luminescence intensity was measured using a ViewLux plate reader (PerkinElmer).
% is scaled to controls: 0 for no effect and ±100 for the full control effect.

| SMILES | activity change, negative = cytotoxicity |
| --- | --- |
| CCCCC(CC)COC(=O)COc1cc(Cl)c(Cl)cc1Cl (stereo not given) | -0.683% |
| CC(C)C(=O)OCC(C)(C)C(O)C(C)C (stereo not given) | 25.5% [at 78.8 µM] |
| CC1=CC(=O)CC(C)(C)C1=O | -10.2% [at 78.8 µM] |
| CC(C)=CCC[C@](C)(O)[C@@H]1CC=C(C)CC1 | -5.3% |
| COc1nc(C)nc(NC(=O)NS(=O)(=O)c2ccccc2OCCCl)n1 | 3.76% |
| CN1CCN(C2=Nc3ccccc3Oc3ccc(Cl)cc32)CC1 | 20.4% |
| NC(=O)Cc1cccc(C(=O)c2ccccc2)c1N | -9.09% |
| CC(=O)Nc1ccc(C)c(Cl)c1 | 4.56% |
| C=CCCC=C | -2.79% [at 78.8 µM] |
| Cc1nc(N)nc(N)c1-c1ccc(Cl)c(Cl)c1 | -11.5% |
| Cn1cnc2c(F)c(Nc3ccc(Br)cc3Cl)c(C(=O)NOCCO)cc21 | -3.74% |
| CN1CCN(c2c(F)cc3c(=O)c(C(=O)O)cn4c3c2SCC4)CC1 | -1.45% |
| Nc1ccc2ccccc2c1S(=O)(=O)O | 4.66% [at 78.8 µM] |
| CCCCNc1ccc(C(=O)OCCN(CC)CC)cc1 | 13.2% |
| Cc1cn([C@@H]2O[C@H](CO)[C@@H](O)[C@@H]2F)c(=O)[nH]c1=O | 1.06% |
| CC1(O)CSC(C)(O)CS1 (stereo not given) | 3.59% |
| CC(C)NC[C@@H](O)COc1cccc2ccccc12 | -24.2% |
| CC(C)NCC(O)COc1ccc(CCOCC2CC2)cc1 (stereo not given) | -1.82% |
| CCN(CC)C(=O)N(CC)CC | -3.89% |
| CCN[C@H]1CN(CCCOC)S(=O)(=O)c2sc(S(N)(=O)=O)cc21 | -5.07% |

| SMILES | activity change, negative = cytotoxicity |
| --- | --- |
| O=C(CC(=O)C(F)(F)F)c1ccccc1 | 13.5% [at 78.8 µM] |
| CCCCCCCCc1ccc(S(=O)(=O)O)cc1 | -10.7% |
| Nc1ccc(Oc2ccc(N)c(N)c2)cc1 | 12.7% |
| CCCCC1CCC(=O)O1 (stereo not given) | -5.19% |
| Cc1ccccc1C(=O)Nc1ccc(C(=O)N2CCCC(O)c3cc(Cl)ccc32)c(C)c1 (stereo not given) | 13.6% |
| NC(=O)NS(=O)(=O)c1ccc(Cl)cc1 | 10.4% |
| CC[C@H]1CC[C@H](NCc2cc3c(cc2OC)[C@H]2C[C@H]2C(=O)N3C)[C@H](c2ccccc2)N1 | -6.91% |
| NCCC(O)(P(=O)(O)O)P(=O)(O)O | -14.6% |
| CCCCCCCOC(=O)CCC | 1.18% |
| Cc1c[nH]c(=S)[nH]c1=O | -38.5% |
| CCCCCCCCCCCCOCCOS(=O)(=O)O | -16.9% |
| CC(C)(C)c1cccc(O)c1 | -7.57% |
| Cc1cc(NS(=O)(=O)c2ccc(N)cc2)nc(C)n1 | -1.04% |
| C1CCOC1 | -0.559% [at 78.8 µM] |
| CC(C)OC(C)C | 6.56% [at 78.8 µM] |
| CCc1cc(Cl)c(OC)c(C(=O)NC[C@@H]2CCCN2CC)c1O | 5.01% |
| COc1ccc(Nc2ccc(OC)cc2)cc1 | 3.7% [at 78.8 µM] |
| Oc1ccccc1F | 18% |
| CC(=O)N(CC(O)CN(C(C)=O)c1c(I)c(C(=O)NCC(O)CO)c(I)c(C(=O)NCC(O)CO)c1I)c1c(I)c(C(=O)NCC(O)CO)c(I)c(C(=O)NCC(O)CO)c1I (stereo not given) | 4.38% |
| Cc1cc2c(s1)Nc1ccccc1N=C2N1CCN(C)CC1 | 16% |

From PubChem BioAssay (Tox21)
